Assay results reported in PubChem BioAssay (EPA / NIEHS).
Activity calls are given as the source filed them. How the source made its calls: active means hit-call score of the fitted dose curve at least 0.9, where 1 is the maximum; inactive means score below 0.9.

Test: ATG_TAL_CIS: Attagene CIS-FACTORIAL HepG2 Assay for human TAL Basal Promoter (AID 2282966)
Conditions: HepG2 Attagene cis-factorial TAL promoter reporter; actives raise or lower the signal
Experimental: ATG_CIS is a cell-based, multiplexed-readout assay that uses HepG2, a human liver cell line, with measurements taken at 24 hours after chemical dosing in a 24-well plate.ATG_TAL_CIS is one of 52 assay component(s) measured or calculated from the ATG_CIS assay. It is designed to make measurements of mRNA induction, a form of inducible reporter, as detected with fluorescence intensity signals by Reverse transcription polymerase chain reaction (RT-PCR) and Capillary electrophoresis technology.Data from the assay component ATG_TAL_CIS was analyzed into 1 assay endpoint. This assay endpoint, ATG_TAL_CIS, was analyzed with bidirectional fitting relative to DMSO as the negative control and baseline of activity. Using a type of inducible reporter, measures of mRNA for gain or loss-of-signal activity can be used to understand the background control at the transcription factor-level as they relate to the gene . Furthermore, this assay endpoint can be referred to as a secondary readout, because this assay has produced multiple assay endpoints where this one serves a background control function. To generalize the intended target to other relatable targets, this assay endpoint is annotated to the background measurement intended target family, where the subfamily is internal marker.
Human liver HepG2 cells are transiently transfected with multiple reporter transcription units (MRTUs) in 6-well plates using FuGene 6 reagent (Roche; 3 ml FuGene/1 mg DNA). The MRTU constructs are regulated by a cis-regulating element (promoter). […] A major difference between the CIS and TRANS system is that in CIS activities of endogenous TFs are measured, whereas the TRANS assay evaluates changes in activities of exogenous, chimeric NR-Gal4 proteins. […] At the end of 24 hour incubation, total RNA was isolated using TriZol reagent (Invitrogen). The isolated RNA is then reverse-transcribed using oligo(dT) primer and Mo-MLV reverse transcriptase (Invitrogen) with DNAse I (Ambion) treatment for 30 min. The one-tenth of the produced cDNA was amplified by PCR using Taq DNA polymerase (Invitrogen) and two reporter sequence-specific primers. The PCR products were fluorescently labeled by primer extension with 6-arboxyfluorescein (6-FAM) 5'-labeled reporter sequence-specific primer (2 min at 95 C, 20 s at 68 C and 10 min at 72 C) and these products were digested with 5U of HpaI (New England Biolabs) for 2h at 37 C. The fragments were purified using Qiaquick PCR columns (Qiagen), analyzed on an ABI 3130xL genetic analyzer (Applied Biosystems) with peak positions identified by using a set of X-rhodamine (ROX)-labeled MapMarker1000 molecular weight standards (BioVentures). The raw capillary electrophoresis data was processed using Attagraph software (Attagene).

SMILES | outcome | AC50
CN(C)CCC#N | inactive | 
CCOC(=O)COc1ccc(Cl)cc1Cl | inactive | 
COc1ccc(CO)cc1 | inactive | 
CN1C[C@H](C(=O)N[C@]2(C)O[C@@]3(O)[C@@H]4CCCN4C(=O)[C@H](Cc4ccccc4)N3C2=O)C=C2c3cccc4[nH]cc(c34)C[C@H]21 | inactive | 
Cc1ccccc1CCl | inactive | 
Cl/C=C\CCl | inactive | 
Nc1c(Cl)c(Cl)c(Cl)c(Cl)c1Cl | inactive | 
Nc1ccc(-c2ccc(N)c(N)c2)cc1N | inactive | 
CC[N+](=O)[O-] | inactive | 
COC(=O)COc1ccc(Cl)cc1Cl | inactive | 
CCCCCCC1CCOC1=O (stereo not given) | inactive | 
CN(N=O)c1ccccc1 | inactive | 
N#CCCCl | inactive | 
C=COCCCl | inactive | 
CCC(Br)(CC)C(=O)NC(N)=O | inactive | 
C=CCN(CC=C)C(=O)C(Cl)Cl | inactive | 
[Cl][Sb]([Cl])[Cl] | inactive | 
CCCCCCCCCCCCCCCC[N+](C)(C)C |  | 138 µM (active)
CN1C(=O)CCS(=O)(=O)C1c1ccc(Cl)cc1 (stereo not given) | inactive | 
CC(O)CN(CC(C)O)CC(C)O (stereo not given) | inactive | 

SMILES | outcome | AC50
O=CNC(N1CCN(C(NC=O)C(Cl)(Cl)Cl)CC1)C(Cl)(Cl)Cl (stereo not given) | inactive | 
C=CC(=O)OCCO | inactive | 
CC(C)(Cl)Cl | inactive | 
O=C(NC(=O)c1c(F)cccc1F)Nc1ccc(Oc2ccc(C(F)(F)F)cc2Cl)cc1F | inactive | 
C[N+](C)(C)CC(=O)O | inactive | 
ClCC(Cl)Cl | inactive | 
CCOP(=O)(OCC)Oc1ccc([N+](=O)[O-])cc1 | inactive | 
O=[N+]([O-])c1ccc(Cl)cc1 | inactive | 
C=C(Cl)Cl | inactive | 
CC(C)CCCCCCCOP(=O)(Oc1ccccc1)Oc1ccccc1 | inactive | 
CCOC(=O)NC(=S)Nc1ccccc1NC(=S)NC(=O)OCC | inactive | 
O=C(O)c1cc[c]([Hg][Cl])cc1 | inactive | 
O=C1C=CC(=O)C=C1 | inactive | 
CCCCCc1cc(O)cc(O)c1 |  | 100 µM (active)
Cc1cc(C)c(C2=C(OC(=O)CC(C)(C)C)C3(CCCC3)OC2=O)c(C)c1 | inactive | 
O=c1[nH]c(Cl)c(Cl)cc1Cl | inactive | 
CC1(C)CC(=O)CC(C)(C)N1[O] | inactive | 
CC(=O)/C=C/c1ccccc1 | inactive | 
C[N+](=O)[O-] | inactive | 
CCCCCCCCCCCC#N | inactive | 
